Results: PubChem BioAssay
Activity calls are given as the source filed them.

Columns and labels:
[1] = compounds binding Alexa647 anti-His antibody – biochemical, small-molecule microarray, 635 nm fluorescence, artefact control for SMM control protein annotation, primary screen (AID 1128); conditions: higher = more signal;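 further: score merges feature fluorescence with signal-to-noise for each printed compound spot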
[2] = tested on: Human papillomavirus type 1a E7 protein (residues 1-88); experiment: HPV1a E7 small-molecule binders, primary screen, biochemical, small-molecule microarray, residues 1-88, 635 nm (AID 1129); conditions: small-molecule microarray binding, fluorescence 635 nm; higher = more signal
[3] = target: Focal adhesion kinase 1 (Homo sapiens) (UniProt Q05397); experiment: PTK2 protein binding on printed compound slides – biochemical, small-molecule microarray, 635/667 nm fluorescence, BSA, DTT, primary screen (AID 1130); conditions: 635 nm fluorescence, higher = more signal;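 further: composite of spot emission at 667 nm and signal to noise over triplicate slides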
Chain of Focal adhesion kinase 1 (Homo sapiens) (Q05397 whole entry, looked up): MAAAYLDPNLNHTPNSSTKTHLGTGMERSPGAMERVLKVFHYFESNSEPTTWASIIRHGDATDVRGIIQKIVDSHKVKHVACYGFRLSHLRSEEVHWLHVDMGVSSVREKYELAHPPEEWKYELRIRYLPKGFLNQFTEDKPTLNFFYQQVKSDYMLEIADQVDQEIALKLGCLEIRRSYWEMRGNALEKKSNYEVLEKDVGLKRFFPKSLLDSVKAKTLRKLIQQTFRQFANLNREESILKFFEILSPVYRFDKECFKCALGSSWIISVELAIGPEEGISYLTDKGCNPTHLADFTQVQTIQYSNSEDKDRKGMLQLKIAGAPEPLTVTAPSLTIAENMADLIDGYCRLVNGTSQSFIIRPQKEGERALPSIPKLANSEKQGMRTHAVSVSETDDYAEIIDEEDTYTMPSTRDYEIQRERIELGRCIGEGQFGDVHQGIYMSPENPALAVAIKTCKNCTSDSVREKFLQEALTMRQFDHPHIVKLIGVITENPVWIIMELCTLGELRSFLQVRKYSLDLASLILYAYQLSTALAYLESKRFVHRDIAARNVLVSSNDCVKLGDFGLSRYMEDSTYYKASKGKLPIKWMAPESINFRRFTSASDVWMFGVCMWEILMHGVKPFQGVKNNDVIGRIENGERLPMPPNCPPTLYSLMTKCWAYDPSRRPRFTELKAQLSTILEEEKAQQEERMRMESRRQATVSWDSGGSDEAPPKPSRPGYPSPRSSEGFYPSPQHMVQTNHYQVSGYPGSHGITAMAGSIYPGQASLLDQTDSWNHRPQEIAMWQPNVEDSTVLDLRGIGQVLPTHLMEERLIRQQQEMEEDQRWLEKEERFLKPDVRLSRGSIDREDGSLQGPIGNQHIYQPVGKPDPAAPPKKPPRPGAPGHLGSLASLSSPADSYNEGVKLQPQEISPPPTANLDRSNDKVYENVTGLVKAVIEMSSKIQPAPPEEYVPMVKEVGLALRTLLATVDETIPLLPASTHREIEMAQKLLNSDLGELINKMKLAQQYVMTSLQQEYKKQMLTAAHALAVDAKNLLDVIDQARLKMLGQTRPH

[4] = tested on: Fibrinogen (Alexa647-labelled); experiment: Alexa647-fibrinogen binding to printed small molecules – biochemical, small-molecule microarray, 635/667 nm fluorescence, artefact control for SMM control-protein annotation, profiling panel (AID 1131); conditions: fibrinogen-A647 binding fluorescence, higher = more signal;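 further: z-score merges 667 nm fluorescence with per-spot signal-to-noise over triplicate slides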
[5] = target: Follistatin (Homo sapiens) (UniProt P19883); experiment: FST protein binding to printed compounds – biochemical, small-molecule microarray, 635/667 nm fluorescence, primary screen (AID 1132); conditions: 635 nm fluorescence, higher = more signal
Chain of Follistatin (Homo sapiens) (P19883 whole entry, looked up): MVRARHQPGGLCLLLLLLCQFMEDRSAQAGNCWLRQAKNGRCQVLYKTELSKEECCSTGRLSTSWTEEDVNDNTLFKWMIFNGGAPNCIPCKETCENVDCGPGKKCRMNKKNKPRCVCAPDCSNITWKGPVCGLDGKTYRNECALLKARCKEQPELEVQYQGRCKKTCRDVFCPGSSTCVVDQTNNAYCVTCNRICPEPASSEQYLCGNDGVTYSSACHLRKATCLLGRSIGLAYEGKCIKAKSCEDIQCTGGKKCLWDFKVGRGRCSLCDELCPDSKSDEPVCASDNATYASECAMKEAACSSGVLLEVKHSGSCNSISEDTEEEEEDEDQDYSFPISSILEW

[6] = target: Fibroblast growth factor 2 (Homo sapiens) (UniProt P09038); experiment: basic fibroblast growth factor binding to printed compounds – biochemical, small-molecule microarray, 635/667 nm fluorescence, primary screen (AID 1133); conditions: FGF2, fluorescence 635/667, higher = more signal
Chain of Fibroblast growth factor 2 (Homo sapiens) (P09038 whole entry, looked up): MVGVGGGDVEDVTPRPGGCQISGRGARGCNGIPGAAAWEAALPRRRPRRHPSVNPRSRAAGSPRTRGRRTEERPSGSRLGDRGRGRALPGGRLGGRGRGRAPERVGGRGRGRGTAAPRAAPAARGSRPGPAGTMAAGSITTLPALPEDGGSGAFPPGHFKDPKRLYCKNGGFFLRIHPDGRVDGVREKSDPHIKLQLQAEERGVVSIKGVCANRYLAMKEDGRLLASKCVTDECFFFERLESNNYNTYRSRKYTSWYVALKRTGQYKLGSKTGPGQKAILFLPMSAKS

[7] = JC-1 mitochondrial potential readout, lung cancer cells – cell-based, A549, JC-1 fluorescence, basal, 24 h, 100 nL, profiling panel (AID 1138); conditions: higher = more signal;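 further: A549 lung adenocarcinoma cells under basal conditions with no added stimulus; test concentration not given here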
Lefty1 = Lefty1 protein binding to printed compounds – biochemical, small-molecule microarray, 635/667 nm fluorescence, primary screen (AID 1139); conditions: fluorescence 635/667, higher = more signal
[8] = tested on: wheat germ agglutinin (Triticum aestivum), Alexa647-labelled; experiment: Alexa647-WGA lectin binding to printed small molecules – biochemical, small-molecule microarray, 635/667 nm fluorescence, artefact control for SMM control-protein annotation, profiling panel (AID 1140); conditions: WGA-A647 binding, 635 nm fluorescence, higher = more signal;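 further: score merges 667 nm feature emission with signal to noise over triplicate slides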
[9] = target: Luciferin 4-monooxygenase (Photinus pyralis) (UniProt P08659); experiment: inhibition of purified Photinus pyralis luciferase – biochemical, luminescence, purified enzyme, 2006 set, primary screen (AID 1141); conditions: purified firefly luciferase, SteadyGlo luminescence, 30 min; higher = more signal, called active from +8 up or from −8 down;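 further: cell-free assay with purified firefly luciferase at 100 ng per well in PBS; test concentration not given here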
Chain of Luciferin 4-monooxygenase (Photinus pyralis) (P08659 whole entry, looked up): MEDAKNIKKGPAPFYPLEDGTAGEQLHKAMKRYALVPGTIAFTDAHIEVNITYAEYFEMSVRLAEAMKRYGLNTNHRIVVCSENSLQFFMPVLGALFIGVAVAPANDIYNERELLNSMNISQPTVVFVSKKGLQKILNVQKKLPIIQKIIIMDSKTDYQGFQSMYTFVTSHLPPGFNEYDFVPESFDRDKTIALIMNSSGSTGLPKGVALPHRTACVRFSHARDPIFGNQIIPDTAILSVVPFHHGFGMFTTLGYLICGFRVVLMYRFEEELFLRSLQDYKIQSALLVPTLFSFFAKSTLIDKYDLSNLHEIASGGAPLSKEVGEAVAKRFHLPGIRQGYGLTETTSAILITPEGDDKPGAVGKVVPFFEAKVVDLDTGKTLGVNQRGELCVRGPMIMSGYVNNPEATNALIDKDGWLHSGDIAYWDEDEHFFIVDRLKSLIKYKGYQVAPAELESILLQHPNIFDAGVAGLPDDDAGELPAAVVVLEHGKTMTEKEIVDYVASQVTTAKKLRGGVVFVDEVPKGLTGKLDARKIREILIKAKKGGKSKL

Row | Compound | composite z-score [1] | composite z-score [2] | composite z-score [3] | composite z-score [4] | composite z-score [5] | composite z-score [6] | z-score [7] | composite z-score (Lefty1) | composite z-score [8] | z-score [9]
1 | [N-]=[N+]=NCc1ccccc1[C@@H]1OC(c2ccc(OCCCO)cc2)=N[C@]1(CCS(=O)(=O)c1ccccc1)C(=O)N1CCOCC1 | 3.06 | 1.24 | 0.531 | 1 | 1.16 | 0.138 | -0.191 | 0.186 | 1.24 | -1.43 (inactive)
2 | C#CCOc1ccc(C[C@@H](C(=O)OC)N(CC#C)[C@@H](/C=C/C2CC2)[C@H](O)Cc2ccccc2)cc1 | 0.135 | -0.438 | 0.0472 | -0.651 | 0.24 | -0.768 | 2.32 | 0.22 | -1.34 | -0.497 (inactive)
3 | COCCOC(=O)N1C(=O)[C@@]2(c3cc(C#Cc4ccc(OC)cc4)ccc31)[C@H](c1ccc(O)cc1)N1[C@H](c3ccccc3)[C@H](c3ccccc3)OC(=O)[C@H]1[C@@H]2C(=O)Nc1nc2ccccc2s1 | 0.513 | 1.19 | -0.0177 | 0.939 | 1.26 | 0.499 | -2.06 | 0.617 | 0.649 | -0.894 (inactive)
4 | COc1ccc([Si](C)(C)[C@@H]2[C@@H](CCn3cc(CCO)nn3)O[C@]3(C(=O)N(Cc4cccc(N5C(=O)c6cccc7cccc5c67)c4)c4ccccc43)[C@H]2C)cc1 | 1.18 | 1.16 | 0.321 | 0.556 | 1.16 | 0.672 | -1.1 | 1.23 | 0.509 | 0.178 (inactive)
5 | CCOC(=O)C[C@H]1[C@H](OC(=O)c2ccc(-c3ccccc3)cc2)[C@@H](NC(=O)c2ccccc2)c2cc(OCCCO)ccc2N1C(=O)Cc1ccc(OC)cc1 | -0.913 | -0.509 | -0.355 | -0.264 | -0.434 | 0.1 | 1.45 | -0.336 | -0.126 | -0.938 (inactive)
6 | C=C(CCCC)/C(=C/C[C@H](OC(C)=O)c1ccccc1OCCO)c1cnc2ccccc2c1 | 0.528 | 0.545 | -0.0464 | -0.128 | 0.891 | 0.481 | 1.76 | 0.861 | 0.664 | -0.895 (inactive)
7 | CC(C)N1CC=CC23O[C@@H]4C=CCOC(=O)[C@@H]4[C@H]2C(=O)N(CCCCCO)[C@@H]3C1=O (stereo not given in full) | 2.11 | -0.01 | 0.345 | -1.86 | -0.382 | -0.377 | -0.178 | 0.204 | 0.0322 | -3.48 (inactive)
8 | COc1cc2c(cc1O)C(c1cccs1)N(Cc1cccc(OC(F)(F)F)c1)CC2 (stereo not given) | 2.17 | 0.733 | 0.758 | 0.173 | 0.457 | 0.252 | -0.0263 | -0.196 | 0.84 | -0.619 (inactive)
9 | O=C1C2C=CC(C(O)c3ccc(F)cc3)N(Nc3ccc([N+](=O)[O-])cc3)C2C(=O)N1c1ccccc1 (stereo not given) | 1.76 | 0.705 | 0.789 | 1.02 | 0.282 | -0.0449 | -0.433 | 0.16 | 1.09 | 1.43 (inactive)
10 | OCC1C=C(/C=C/c2ccccc2)CN1Cc1ccccc1Br (stereo not given) | 1.5 | 0.278 | -0.18 | 0.891 | 1.29 | 1.39 | 0.426 | 1.51 | 0.94 | -1.05 (inactive)
11 | O=C1NC(=O)C2C1C=CC(C(O)C1CC=CCC1)N2Nc1ccccn1 (stereo not given) | 1.33 | -0.264 | -0.599 | -0.0881 | 0.585 | 0.582 | 0.692 | 0.616 | 0.763 | -1.13 (inactive)
12 | COC(=O)c1c(CC[C@@H](CO)NC(=O)NCCc2c[nH]c3ccccc23)oc(C(=O)Cc2ccccc2)c1C(=O)OC | 0.108 | 0.27 | 0.131 | 0.273 | 0.368 | 0.251 | -0.364 | 0.456 | 0.0707 | 0.521 (inactive)
13 | CCCC[C@@H]1C[C@H]1[C@@H](NC(=O)c1cccnc1)c1ccc(Cl)cc1 | -1.38 | -2.87 | -0.518 | -2.97 | -2.16 | -2.46 | 0.66 | -2.59 | -1.72 | 0.928 (inactive)
14 | [N-]=[N+]=NCc1ccccc1[C@H]1OC(c2ccc(OCCCO)cc2)=N[C@@]1(Cc1ccccc1)C(=O)N1CCCCC1 | 0.777 | 1.23 | 0.795 | 1 | 1.45 | 1.52 | 0.779 | 0.944 | 0.834 | 0.486 (inactive)
15 | NC(=O)NCC#Cc1ccc2c(c1)[C@]1(C(=O)N2)[C@H](C(=O)O)[C@H]2C(=O)O[C@H](c3ccccc3)[C@H](c3ccccc3)N2[C@@H]1c1ccc(O)cc1 | 0.0795 | 0.0885 | 0.06 | 0.972 | 1.31 | 0.153 | -1.01 | 0.654 | 0.642 | -1.5 (inactive)
16 | COCCCNC(=O)[C@]1(Cc2ccccc2)N=C(c2ccc(OCCCO)cc2)O[C@@H]1c1ccccc1CN=[N+]=[N-] | 2.51 | 1.14 | 0.802 | 0.957 | 1.31 | 1.46 | 1.16 | -0.0031 | 0.963 | -0.932 (inactive)
17 | CC1CC/C=C\[C@H]2OC34C=CCN(Cc5ccccc5)C(=O)[C@H]3N(C(C)CO)C(=O)[C@@H]4C2C(=O)O1 (stereo not given in full) | -0.216 | -0.922 | -0.286 | -0.696 | 0.462 | -0.005 | 0.924 | 1.06 | -0.626 | -0.97 (inactive)
18 | O=C1O[C@H](c2ccccc2)[C@H](c2ccccc2)N2[C@H]1[C@@H](C(=O)N1CCN(c3ncccn3)CC1)[C@]1(C(=O)Nc3ccc(C#CC4=CCCCC4)cc31)[C@H]2c1ccccc1OCCO | 1.5 | 1.18 | 0.543 | 0.916 | 1.34 | 1.3 | -1.01 | 1.16 | 1.07 | -0.662 (inactive)
19 | COCCCNC(=O)[C@@]1(Cc2ccccc2CN=[N+]=[N-])N=C(c2ccc(OCCCO)cc2)O[C@H]1c1ccccc1CN=[N+]=[N-] | 2.03 | 1.19 | 0.125 | 0.922 | 0.63 | -0.263 | -0.556 | 0.0147 | 0.28 | -2.66 (inactive)
20 | C=C(CCCC)C(=O)CC[C@@H](OC(C)=O)c1ccc(CO)o1 | 0.184 | -0.261 | -0.437 | 0.513 | 1.36 | 1.8 | -0.683 | 1.64 | 0.201 | -1.3 (inactive)
21 | COC(=O)C(CC#Cc1ccc2c(c1)[C@]1(C(=O)N2)[C@H](c2ccccc2OCCO)N2[C@H](c3ccccc3)[C@H](c3ccccc3)OC(=O)[C@H]2[C@@H]1C(N)=O)C(=O)OC | 1.6 | 1.22 | 0.473 | 0.711 | 0.619 | 0.168 | -0.153 | -0.0878 | 1.15 | -0.821 (inactive)
22 | C[N+](C)(C)CCCC[C@@H]1NC(=O)[C@@H]2C[C@H](C(=O)NCCCCCN)[C@H](c3ccc(O)cc3)N2C1=O | 2.08 | 1.05 | 0.0992 | 0.927 | 1.4 | 1.8 | 0.962 | 1.64 | 0.87 | -1.26 (inactive)
23 | CC(c1ccccc1)C(O)C1C=CC2C(=O)N(c3ccccc3)C(=O)C2N1Nc1ccccc1 (stereo not given) | 0.546 | 1.28 | 0.476 | 1.03 | 1.03 | -0.124 | -1.27 | 0.858 | 1.02 | -0.674 (inactive)
24 | COc1ccc([Si](C)(C)[C@H]2[C@H](CC(=O)N3CCC[C@H]3CO)O[C@@]3(C(=O)N(Cc4cccc(N5CCOC5=O)c4)c4ccccc43)[C@@H]2C)cc1 | 1.3 | 0.883 | 0.266 | 0.405 | 1.42 | 1.64 | 1.1 | 1.47 | 0.149 | 0.526 (inactive)
25 | O=C(NCCN1CCOCC1)[C@@H]1c2ccccc2C(=O)N(Cc2cc(C(F)(F)F)cc(C(F)(F)F)c2)[C@H]1c1ccc(CO)cc1 | 0.537 | -0.137 | 0.31 | -0.487 | -0.48 | -0.879 | 2.57 | -0.75 | 0.4 | -0.372 (inactive)
26 | CCCCCN1CC=CC23O[C@@H]4C=CCOC(=O)[C@@H]4[C@H]2C(=O)N(C(C)CO)[C@@H]3C1=O (stereo not given in full) | -0.396 | -0.669 | 0.174 | -0.235 | -1.12 | -0.495 | -0.197 | -1.23 | -0.383 | 0.101 (inactive)
27 | COc1ccc(NN2C(C(O)c3ccc(N(C)C)cc3)C=CC3C(=O)N(C4CCCCC4)C(=O)C32)cc1 (stereo not given) | 1.64 | 1.22 | 0.465 | 0.941 | 0.731 | -0.24 | -0.165 | 0.27 | 0.667 | 0.557 (inactive)
